# In PubChem BioAssay AID540254 (Southern Research Specialized Biocontainment Screening …, 2011):
# Hit rate of the full screen: of about 1,800 compounds, fewer than 10 were called active. How the calls were made is not given here. The list is a sample of the results. Results with a measured potency or affinity are listed apart.
# Assay: antiviral activity against H1N1 influenza, dose response, cell-based, strain KY180 (AID 540254)
# Conditions: H1N1 KY180 influenza antiviral cell-based screen; series mostly up to 40 µM; inhibition: at the top concentration
row,SMILES,inhibition
1,O=C(CSc1ccc(-c2ccccn2)nn1)Nc1ccc(F)c(F)c1,0.25% (inactive)
2,COc1ccc(N2CCN(C(=O)CCC(=O)N3CCOc4ccc(Cl)cc43)CC2)cc1,-1.47% (inactive)
3,Cc1ccc2ccc3cccnc3c2n1,-2.01% (inactive)
4,Cc1noc(/C=C/N(C)C)c1S(=O)(=O)N1CCCC(C(=O)NC2CCCCC2)C1 (configuration not stated),2.53% (inactive)
5,COc1ccc(N=Nc2cc(OC)c(N)cc2OC)cc1,-1.51% (inactive)
6,O=C(NC(=S)NNC(=O)c1ccccc1O)c1ccco1,1.27% (inactive)
7,CC1COCC(C)N1C1=C(Cl)C(=O)c2ccccc2C1=O (configuration not stated),-2.95% (inactive)
8,COc1ccccc1N1CCN(C2CCCN(C(=O)c3cccc(-c4ccco4)c3)C2)CC1 (configuration not stated),-2.46% (inactive)
9,Clc1ccc(-c2ccc(-c3nn4c(-c5ccco5)nnc4s3)o2)cc1,-2.46% (inactive)
10,CCCCCn1cnc2c(sc3nc4c(cc32)CSC(C)(C)C4)c1=O,0% (inactive)
11,CCN(CC)C(=O)C1CCCc2c1[nH]c1ccc(Cl)cc21 (configuration not stated),-1.51% (inactive)
12,CC(NC(=O)C(=O)NN=C1CCCCCCC1)c1ccccc1 (configuration not stated),-0.5% (inactive)
13,COc1ccc(NC(=O)CSc2n[nH]c(-c3ccccn3)n2)cc1,-3.8% (inactive)
14,O=C(N/N=C/c1c(O)n(C2CC2)c(=S)[nH]c1=O)c1ccccc1O,0.56% (inactive)
15,Cc1ccc(NC(=O)CSc2nnc(C)c(=O)n2N)c(C)c1,1.57% (inactive)
16,Cc1ccc(CN2CCC(n3nccc3NC(=O)CCCc3ccccc3)CC2)o1,0% (inactive)
17,O=C1CCCN1CC(=O)N1CCCC(N2CCN(c3cccc(Cl)c3)CC2)C1 (configuration not stated),0.67% (inactive)
18,CCNC(=O)CC1C(=O)N(c2ccc(F)cc2)C(=O)N1Cc1ccc(OC)cc1 (configuration not stated),1.27% (inactive)
19,O=C1C=C(c2c(O)ccc3ccccc23)c2ccccc2C1=O,-2.46% (inactive)
20,CCOC(=O)C1=C(C)n2c(s/c(=C/c3cccc([N+](=O)[O-])c3)c2=O)=NC1c1ccc(O)c(OC)c1 (configuration not stated),-1.27% (inactive)
21,CCC(C(=O)N/N=C(\C)c1cccnc1)c1ccccc1 (configuration not stated),0.98% (inactive)
22,CN(CCCC(=O)O)c1ccc(N=Nc2ccc([N+](=O)[O-])cc2)cc1,0% (inactive)

row,SMILES,inhibition
1,COc1cccc(C(=O)NN2c3ccccc3CCc3ccccc32)c1,0% (inactive)
2,N#C/C(=C/c1cn(-c2ccccc2)nc1-c1cccc(OCc2ccc(F)cc2)c1)C(=O)NCCCn1ccnc1,-5.59% (inactive)
3,CC1NC(=O)NC1CCCCCC(=O)Nc1ccc(F)c(Cl)c1 (configuration not stated),0% (inactive)
4,CCOC(=O)C(C(C)=O)c1c(Br)c(O)c(O)c2c(C(=O)c3ccc(C)cc3)coc12 (configuration not stated),-2.53% (inactive)
5,Cc1ccc(-n2c(SCC(=O)NCc3ccco3)nc3c([nH]c4ccccc43)c2=O)cc1,-0.49% (inactive)
6,CC(C)CC1Nc2ncnc(N3CCN(c4ccccc4)CC3)c2N(Cc2ccccc2)C1=O (configuration not stated),-0.56% (inactive)
7,C[C@@H](C(=O)Nc1nc(-c2ccccn2)cs1)N1C(=O)C2CCCCC2C1=O (some centres not stated),0.5% (inactive)
8,COc1ccc(C2(c3ccc(OC)cc3)NC(=O)N(CC(=O)Nc3ccc(OC(F)F)cc3)C2=O)cc1,-2.95% (inactive)
9,Cn1nc(CC(=O)NC2CCCCCC2)c2ccccc2c1=O,1.25% (inactive)
10,O=C(CCS(=O)(=O)c1ccc(F)cc1)Nc1nc(-c2ccccn2)cs1,-4.7% (inactive)
11,COc1ccc(C2C(C#N)=C(N)Nc3onc(C(C)(C)C)c32)c(OC)c1 (configuration not stated),0.25% (inactive)
12,Oc1cccc(/C=N/NC(=S)Nc2cccnc2)c1O,0.22% (inactive)
13,CCOC(=O)c1c(C)[nH]c(C(=O)N/N=C/c2cc([N+](=O)[O-])ccc2O)c1C,-1.27% (inactive)
14,Cc1[nH]c2ccccc2c1C(c1ccccn1)c1c(C)[nH]c2ccccc12,0.5% (inactive)
15,Cc1[nH]c2ccccc2c1SCC(=O)N1CCOCC1,1.25% (inactive)
16,Cc1ccc(S(=O)(=O)NCc2ccc3c(c2)cc(C)n3C)cc1,-2.91% (inactive)
17,O=C(Nc1nc(-c2ccccn2)cs1)C1COc2ccccc2O1 (configuration not stated),-1.68% (inactive)
18,CC(=O)N/N=C(\C)c1cccc(NC(=O)c2cccs2)c1,0% (inactive)
19,O=C(Nc1nc2c(s1)CCCC2)C1COc2ccccc2O1 (configuration not stated),-1.12% (inactive)
20,Cn1c(=O)c2[nH]c(NN=Cc3ccc(Br)cc3)nc2n(C)c1=O,-1.47% (inactive)
21,COc1ccc(C(=O)NC(=S)NNC(=O)c2cnccn2)cc1OC,0.25% (inactive)
22,COC(=O)c1ccccc1NC1=C/C(=N\S(=O)(=O)c2ccc(C(=O)O)cc2)c2ccccc2C1=O,-2.51% (inactive)

row,SMILES,inhibition
1,CCNC(=S)NNC(=O)c1ccccn1,1.27% (inactive)
2,O=c1c2ccccc2ncn1Cc1ccco1,0.5% (inactive)
3,Oc1c(CN2CCCCC2)ccc2cccnc12,-2.01% (inactive)
4,COCc1cc(C)nc(SCC(=O)Nc2ccc3c(c2)n(C)c(=O)n3C)c1C#N,-0.56% (inactive)
5,Nc1ccccc1C(=O)NCc1ccc(Cl)cc1,-1.27% (inactive)
6,Nc1nc(SCc2ccc([N+](=O)[O-])cc2)nc2nc3c(cc12)CCCC3,1.97% (inactive)
7,CCN(CC)CCNc1nc2cc(OC)c(OC)cc2c2nc(-c3ccccc3)nn12,-5.15% (inactive)
8,Cc1cc(N(C)N)nc(NC(=O)NS(=O)(=O)c2ccccc2Cl)n1,-0.5% (inactive)
9,Cn1cc(S(=O)(=O)Nc2ccc(Br)cc2F)c(=O)n(C)c1=O,1.97% (inactive)
10,O=C(NCC1CCCO1)C(=O)N/N=C/c1cc(Cl)ccc1O (configuration not stated),1.27% (inactive)
11,O=C(NCCCN1CCOCC1)C(=O)N/N=C/c1ccccc1O,0% (inactive)
12,Cc1ccc(OCCn2c(C3CC(=O)N(Cc4ccccc4)C3)nc3ccccc32)cc1 (configuration not stated),-2.51% (inactive)
13,CCOC(=O)c1cnc(-n2[nH]c(C)c(Cc3ccccc3)c2=O)[nH]c1=O,0.56% (inactive)
14,Cc1ccc(C(c2nnnn2Cc2cccs2)N2CCN(Cc3ccc4c(c3)OCO4)CC2)cc1 (configuration not stated),-2.95% (inactive)
15,COc1cc(/C=C2\SC(c3ccccc3)=NC2=O)cc(Cl)c1O,0.56% (inactive)
16,COC(=O)C1CCN(C(=O)Cc2ccc(C)cc2)CC1,0.5% (inactive)
17,COc1ccc(Cc2nnc(N/N=C/c3ccc(O)cc3)[nH]c2=O)cc1OC,-1.51% (inactive)
18,CC1CC(=O)N(C)c2ccc([N+](=O)[O-])cc2N1 (configuration not stated),1.12% (inactive)
19,O=C(c1cc2ccccc2o1)N1CCCCCC1,2.01% (inactive)
20,COc1cc(OC)cc(C(=O)NC(=S)NNC(=O)c2cnccn2)c1,-1.68% (inactive)
21,CC1CCCC(C)N1c1nnc(NC(=O)Cn2c(=O)oc3ccccc32)s1 (configuration not stated),-1.97% (inactive)
22,Fc1ccc(-[n+]2nc(Nc3ccccc3)sc2-c2c(Cl)cccc2Cl)cc1,-2.01% (inactive)

row,SMILES,inhibition
1,CC1NC(=O)NC1CCCCCC(=O)Nc1ccc(F)cc1 (configuration not stated),1.57% (inactive)
2,CCc1nnc(SCC(=O)N2CCc3ccccc32)n1CC,2.46% (inactive)
3,O=C(CNCc1ccccn1)Nc1cc(S(=O)(=O)N2CCCCC2)ccc1Cl,0% (inactive)
4,Cc1nc2sccn2c(=O)c1S(=O)(=O)N1CCN(c2ccc(F)cc2)CC1,4.25% (inactive)
5,O=C1NC(c2ccccn2)Nc2sc3c(c21)CCC3 (configuration not stated),-1.47% (inactive)
6,COc1cccc(/C=N/NC(=O)CCCC(=O)NC2CCCCC2)c1,1.47% (inactive)
7,CCOC(=O)Cn1c(=O)oc2cc(S(=O)(=O)NCc3ccccn3)ccc21,-0.67% (inactive)
8,COc1cccc(C2c3c(oc4ccc(Cl)cc4c3=O)C(=O)N2c2cc(C)on2)c1OC (configuration not stated),-1.57% (inactive)
9,CC(/C=N/NC(=O)c1ccc(Cn2cc([N+](=O)[O-])cn2)o1)=C\c1ccccc1,1.97% (inactive)
10,CCOc1ccc(C(=O)NCCn2cc(SCC(=O)Nc3cc(C)on3)c3ccccc32)cc1,0.56% (inactive)
11,O=C(N/N=C/c1ccc([N+](=O)[O-])cc1)c1ccccc1OCc1ccccc1,-1.01% (inactive)
12,CC(=O)Cc1nsc(NC(=O)c2ccc(-c3cc(C(F)(F)F)ccc3Cl)o2)n1,-0.56% (inactive)
13,CCCCC(=O)NC(c1ccc(N(C)C)cc1)c1ccc2cccnc2c1O (configuration not stated),0% (inactive)
14,CC(C)COC(=O)c1ccc2c(c1O)C(=O)c1ccccc1C2=O,-1.12% (inactive)
15,CCOC(=O)CCSCC(=O)Nc1nnc(C)s1,1.27% (inactive)
16,O=C(CSc1ccccc1)Nc1nnc(/C=C/c2ccccc2)s1,0.25% (inactive)
17,COc1ccc(C(CNC(=O)CN2C(=O)NC3(CCCC3)C2=O)N(C)C)cc1 (configuration not stated),4.02% (inactive)
18,COc1ccc(C(=O)COC(=O)CN2CC(=O)Oc3ccccc32)cc1Br,-1.97% (inactive)
19,O=C(NC1CCCC1)C(c1cccnc1)N(C(=O)c1csnn1)c1ccccc1Cl (configuration not stated),0.22% (inactive)
20,CCOC(=O)C1=C(C)N(C)C(C)=C(C(=O)OCC)C1c1ccncc1,13.2% (inactive)
21,O=[N+]([O-])c1ccc(CSc2ccc(-c3ccccn3)nn2)cc1,-1.01% (inactive)
22,O=C(NN=C1CCCCCC1)c1cccs1,2.53% (inactive)

row,SMILES,inhibition
1,CCOC(=O)C1CCN(c2c(NC3CCCCCCC3)c(=O)c2=O)CC1,-1.12% (inactive)
2,CC(C)C(=O)N(c1cc2sc(=O)oc2c2ccccc12)S(=O)(=O)c1cccs1,-1.27% (inactive)
3,CN1C(=O)/C(=C\c2cc(N=Nc3ccccc3)ccc2O)SC1=S,-0.25% (inactive)
4,CCCC(=O)OC(C(=O)Nc1cc(C(F)(F)F)ccc1Cl)c1ccccc1 (configuration not stated),0% (inactive)
5,Cc1ccccc1-c1nc(CN2CCC(C(=O)N3CCC(C(N)=O)CC3)CC2)c(C)o1,7.38% (inactive)
6,O=C(O)c1ccc(-n2nnnc2Oc2cccc3cccnc23)cc1,1.51% (inactive)
7,Cc1ccc(NC(=O)C2CCCN(c3ncccn3)C2)cc1F (configuration not stated),-0.5% (inactive)
8,CN(C)S(=O)(=O)c1cccc(NC(=O)CNCc2ccccn2)c1,1.97% (inactive)
9,COc1ccc(C)cc1NC(=O)CSc1ccc(-c2ccccn2)nn1,-1.27% (inactive)
10,COc1ccc(N2CCN(CCCNS(=O)(=O)c3ccc4c(c3)oc(=O)n4C)CC2)cc1,1.27% (inactive)
11,COc1ccc(N2CCN(CCCNC(=O)c3cc4sccc4n3C)CC2)cc1,0% (inactive)
12,COc1ccc(N2CCN(C(=O)c3cccc(Cn4cc(Cl)cn4)c3)CC2)cc1,-2.53% (inactive)
13,COc1ccccc1-c1c(C)nn2c(N3CCN(Cc4ccccc4)CC3)cc(C)nc12,-5.59% (inactive)
14,Cc1ccc(C)c(N=Nc2nc3ccccc3n2C)c1,-0.25% (inactive)
15,NS(=O)(=O)c1ccc(NC(=O)Nc2ccc3c(c2)OCO3)cc1,0% (inactive)
16,COc1ccc(/C=N\NC(=O)c2cc(O)c(O)c(O)c2)cc1COc1ccc(C(=O)OCC(C)C)cc1,-1.01% (inactive)
17,Cc1ccc(-c2csc(NC(=O)c3cccc(N4C(=O)CCC4=O)c3)n2)o1,-0.25% (inactive)
18,Cc1cc2cc(CNC(=O)c3ccc(S(=O)(=O)N4CCCC4)cc3)ccc2n1C,1.97% (inactive)
19,Cc1cc(C)c(NN=c2c(=O)c3ccccc3c2=O)c(C)c1,-0.56% (inactive)
